In all, about 200,000 compounds went through this assay and about 330 (0.17%) were called active. This is one part of a sample in which actives are shown more often than they occur.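 Rule for the calls: active = activation factor of 2 or more at 20 µM, a signal rise over negative controls twice the positive control's; inactive = the rest.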
test system: alkaline phosphatase, intestinal [Bos taurus]; experiment: bovine intestinal alkaline phosphatase activators, primary screen, biochemical, bovine IAP, CDP-star luminescence (AID 1016); settings: purified bovine IAP, 30 min, at 20 µM, hits give high values

Structure (SMILES) | activation factor
CN(C)C(=O)Oc1ccc(OCc2cccc[n+]2C)cc1 | 1 (inactive)
COP(=O)(OC)C(NC(=O)c1ccc(C)cc1)C(Cl)(Cl)Cl (stereo not given) | 0.8 (inactive)
Cc1cc(C)cc(NC(=S)NC2CC3CCCC(C2)N3Cc2cccs2)c1 (stereo not given) | 3 (active)
CN(C)CC1CCCCC1OC(=O)c1ccc(Cl)c(Cl)c1 (stereo not given) | 1 (inactive)
CCOC(=O)C1SC2(C(F)(F)C(F)F)CC1(O)c1c(c(OC)c3occc3c1OC)O2 (stereo not given) | 0.9 (inactive)

— PubChem BioAssay AID1016 (Sanford-Burnham Center for Chemical Genomics, 2008)
